Growth inhibition data for eight compounds are collected here from PubChem BioAssay (NCI).

Structures are written as SMILES. Compounds without any hit were thinned out: in the full panel of roughly 79,000, 15% have a hit. Activity calls are given as the source filed them. Rule as the data show it: active = growth inhibition above about 70%; inactive = the rest.

A short description of the experiment: NCI Yeast Anticancer Drug Screen. Data for the rad52 strain (AID 147).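 Also: 0% = growth of vehicle-treated control cultures.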 The following applies: S. cerevisiae rad52 mutant growth inhibition, hits give high values. As for the experimental part:
Growth inhibition of yeast strains with defined genetic alterations is measured as a screen for potential anti-cancer activity. Selected strains with alterations in DNA damage repair or cell cycle control were exposed to compounds and growth inhibition was measured relative to vehicle treated controls. The strain used in this assay is rad52

For the compound `C[C@]12CC[C@H](O)CC1=CC[C@@H]1[C@@H]2CC[C@]2(C)C(=O)CC[C@@H]12`, the growth inhibition was -54% (inactive) (at 1.2 µM); -47% (inactive) (at 3.7 µM); -46% (inactive) (at 11.0 µM); 69% (inactive) (at 33.0 µM); 90% (active) (at 100.0 µM).

On to `Oc1ccc2nc3ccccc3nc2c1`, for which the growth inhibition reads like this: (at 1.2 µM) -1% (inactive); (at 3.7 µM) 4% (inactive); (at 11.0 µM) 24% (inactive); (at 33.0 µM) 64% (inactive); (at 100.0 µM) 95% (active).

For the compound `O=C1OC2C(O1)C1(Cl)C(Cl)=C(Cl)C2(Cl)C1(Cl)Cl` (stereo not given), the growth inhibition is, setting by setting: (at 1.2 µM) -3% (inactive); (at 3.7 µM) -2% (inactive); (at 11.0 µM) -1% (inactive); (at 33.0 µM) 0% (inactive); (at 100.0 µM) 1% (inactive).

As to `CC1=C2C(=C[C@@](C)(CO)[C@@H]2O)C(=O)[C@](C)(O)C12CC2`, the growth inhibition is 2% (inactive) (at 1.2 µM); 9% (inactive) (at 3.7 µM); 21% (inactive) (at 11.0 µM); 42% (inactive) (at 33.0 µM); 74% (active) (at 100.0 µM).

Take `COC(=O)C1=C(C(=O)OC)C2OC1c1cc3ccccc3cc12`: the growth inhibition reads like this: (at 1.2 µM) 21% (inactive); (at 3.7 µM) 33% (inactive); (at 11.0 µM) 79% (active); (at 33.0 µM) 97% (active); (at 100.0 µM) 98% (active).

Take `Cc1c([N+](=O)[O-])oc2ccc3ccccc3c12`: the growth inhibition is 23% (inactive) (at 1.2 µM); 50% (inactive) (at 3.7 µM); 86% (active) (at 11.0 µM); 94% (active) (at 33.0 µM); 92% (active) (at 100.0 µM).

With `CCC1(O)C(=O)OCc2c1cc1n(c2=O)Cc2c-1nc1ccccc1c2OC` (stereo not given), the growth inhibition (at 1.2 µM) is 80% (active); the growth inhibition (at 3.7 µM) was 90% (active); the growth inhibition (at 11.0 µM) is 93% (active); the growth inhibition (at 33.0 µM) was 93% (active); the growth inhibition (at 100.0 µM) is 90% (active).

Turning to `O=C(Nc1cc(Cl)ccc1Cl)C(Cl)(Cl)Cl`, the growth inhibition by setting is: (at 1.2 µM) 1% (inactive); (at 3.7 µM) 6% (inactive); (at 11.0 µM) 12% (inactive); (at 33.0 µM) 22% (inactive); (at 100.0 µM) 30% (inactive).
